Screening results as filed in PubChem.
HT1080-NT tox: kills 2HG-producing HT-1080-NT fibrosarcoma cells. HT-1080-NT fibrosarcoma viability, CellTiter-Glo ATP luminescence, 48 h. Potency, µM (doses to about 46.1 µM), inactives show at the highest dose activity, negative = less viability, actives largely listed as cytotoxic. 1.6% of 360,000 active;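 note: NT is the 2HG producing partner of a matched IDH1 knockdown line; potency is the fitted concentration of half-maximal effect; 0% = DMSO-treated cells and -100% = media-only wells without cells; nearly all actives have a fitted effect of over 55% in size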
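750 cells/well, RPMI + 5% FBS; 2 h settle, compound pin-transfer, 48 h at 37 degrees C. CellTiter-Glo 10 min RT, luminescence. Normalized to DMSO and media-only wells.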
DT40 TDP1 CPT: growth inhibition of DT40 Tdp1-/-;hTDP1 cells with camptothecin (screen for TDP1 inhibitors) | Potency, µM (highest dose often 46.2 µM), for the others: top-dose activity change, negative = growth inhibition, hits mostly inhibitors | 12% of 420,000 active | chicken DT40 Tdp1-/-;hTDP1 cells + 20 nM CPT, ATP luminescence, 48 h; note: potency is the fitted concentration of half-maximal effect; nearly all actives have a fitted effect of over 55% in size
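Chicken DT40 Tdp1-/- cells complemented with human TDP1, 400 cells/well, exposed to compounds plus 20 nM camptothecin for at least 48 h at 37 C; viability read as ATP content by CellTiter-Glo luminescence.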
ELG1 repair inh: blocks ELG1-dependent DNA repair in HEK293T cells; HEK293T ELG1-luciferase reporter, luminescence, 16 h; DNA damage induced by 5-fluorouridine; 2.3% of 330,000 active; Potency, µM (top dose mostly 46.1 µM), for the others: at the top dose activity change, negative = inhibition, actives largely listed as inhibitors; note: potency is the fitted concentration of half-maximal effect; nearly all actives have a fitted effect of over 55% in size
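HEK293T cells expressing luciferase-tagged ELG1 (2,000/well) received 5-Fluorouridine plus compound or DMSO for 16 hr at 37 °C. Luciferase was read by ONE-Glo luminescence after 30 min at room temperature.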
HT1080 IDH1KD tx: HT-1080 IDH1 knockdown cell toxicity (counter line). HT-1080 IDH1 knockdown viability, ATP luminescence, 48 h. 2% of 360,000 active. Potency, µM (series often up to 46.1 µM), for inactives: at the highest dose activity, negative = toxicity, actives largely listed as cytotoxic;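 note: potency is the fitted concentration of half-maximal effect; 0% = DMSO wells and -100% = cell-free medium wells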
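Assay cells: HT-1080 with IDH1 knockdown, 750 per well, RPMI/5% FBS. Exposure: 48 h at 37 °C following 2 h pre-incubation. Read: CellTiter-Glo luminescence; fitted concentration-response, curve class assigned.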
IL1B secr inh: inflammasome signaling inhibition, IL-1 beta readout | THP-1 LPS/ATP IL-1B secretion, AlphaLISA, 16 h; stronger effect = lower value | activity change, % at 57.5 µM | 4.7% of 360,000 active | AID 743279; in the data active = activity change below about -50%; inconclusive = mostly about -30% to -49%
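Secreted IL-1B measured by AlphaLISA bead assay after 16 h compound exposure of THP-1 cells; compounds (final up to 57.5 uM) added 1 h before LPS (250 ng/mL) and ATP (1.25 mM) stimulation; lower signal means less secretion.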
TDP1 cell noCPT: qHTS for Inhibitors of human tyrosyl-DNA phosphodiesterase 1 (TDP1): qHTS in cells in absence of CPT | DT40 Tdp1-/- hTDP1 cells, no CPT, ATP luminescence, 48 h | Potency, µM (series often up to 46.2 µM), for the others: at the highest dose activity change, negative = growth inhibition, hits mostly inhibitors | 15% of 420,000 active; note: potency is the fitted concentration of half-maximal effect; nearly all actives have a fitted effect of over 55% in size
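Growth kinetics read by CellTiter-Glo luminescence after ≥48 hr at 37 °C. Cells: DT40 Tdp1-/- stably carrying human TDP1, 400 per well, compound exposure in the absence of CPT (DMSO vehicle).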
* marks the source's active call; other numbers are inactive results; i = inactive; u = inconclusive; x = no result given. A selection: hits, their analogues and other compounds. The true share with any hit is near 19%. Unless noted, calls come from the whole dose curve; as a rule, active = well fitted curve in the direction sought with a large enough effect; inconclusive = small, poorly fitted or top-dose-only effect, or another doubt; inactive = no such curve, though single readings can be large; an effect the other way counts as inactive or inconclusive. Unless noted, % is set by controls: 0 for no effect and ±100 for the full control effect.

SMILES | HT1080-NT tox | DT40 TDP1 CPT | ELG1 repair inh | HT1080 IDH1KD tx | IL1B secr inh | TDP1 cell noCPT
COc1ccc(CN2CCC(C(=O)Nc3ccc(Oc4cccnc4)cc3)CC2)cc1 | -0.6% | u | -3.1% | -12.8% | i | -10.6%
Cc1ccc(CNC(=O)CSc2nc(=O)n3ccc(C)cc3n2)cc1 | -0.5% | 4.4% | x | -1.2% | -10.4 | -10.5%
CCOc1ccc(NC(=O)c2c(NC(=O)c3ccncc3)sc3c2CCC(C(C)(C)C)C3)cc1 (stereo not given) | x | u | x | x | x | 20.6µM*
Cc1cc(C(=O)COC(=O)c2ccccc2O)c(C)n1Cc1cccs1 | -3.5% | u | u | u | u | 14.6µM*
CCOc1ccc(CN(C)C(=O)CNC(=O)C2CCCCC2)cc1OC | 11.5% | -18.8% | u | 9.0% | -7.1 | -10.0%
CCn1nc(C)cc1C(=O)Sc1ccc(Cl)cc1Cl | u | 3.66µM* | 12.2% | u | -62.5* | 3.66µM*
C(#Cc1ccc(C#CCN2CCCC2)cc1)CN1CCCC1 | 2.2% | u | 18.7% | 2.4% | -15.2 | 20.6µM*
COc1ccc(S(=O)(=O)NCC(c2cccs2)S(=O)(=O)c2ccccc2)cc1OC (stereo not given) | x | u | x | x | x | -19.0%
Cc1noc2ncnc(N3CCCC(C(=O)Nc4cc(F)ccc4F)C3)c12 (stereo not given) | x | 13µM* | x | x | x | 11.6µM*
C=CCNC(=S)N/N=C/c1ccc(C(F)(F)F)cc1 | u | u | 4.61µM* | -11.7% | -55.6* | u
N#CC1=C(N)C(C#N)(C#N)[C@H](c2ccncc2)[C@H]2CC3(CC=C12)OCCO3 | -3.2% | u | 5.0% | -4.2% | 6.5 | -17.1%
CCOC(=O)[C@]12CCC=C1N(Cc1ccc(Cl)cc1Cl)C(=O)[C@H](CC(=O)NCCC(C)C)C2 | u | u | x | u | 0.0 | 20.6µM*
Cc1ccc(S(=O)(=O)Cc2sc3ccccc3[n+]2C)cc1 | 10.4% | -24.6% | -14.3% | -1.0% | 10.7 | u
CCCCOc1ccc(S(=O)(=O)NC(=O)C2(C)CCN2C(=O)CCc2ccccc2)cc1 (stereo not given) | u | -18.4% | x | 2.3% | 15.1 | -12.8%
CCC(Sc1nc(-c2ccccc2F)nc2c1Cc1c(CO)cnc(C)c1O2)C(=O)Nc1cc(C)ccc1C (stereo not given) | x | -10.5% | x | x | x | 0.1%
C#CCNC(=O)C[C@@H]1C[C@@]2(C(=O)OCC)CCC=C2N(Cc2ccc(Cl)cc2Cl)C1=O | u | u | x | -16.7% | 11.2 | 23.1µM*
O=C(Nc1ccccc1)C1=C[C@H](c2csc3ccccc23)C[C@H](OCc2ccc(CO)cc2)O1 | -3.3% | 16.4µM* | u | -18.3% | u | 16.4µM*
COc1cc(CN2CCN(C(=O)CC(C)C)CC2)c([N+](=O)[O-])cc1OC | 7.4% | -13.9% | -16.3% | 11.1% | 37.7 | -24.8%
O=C(N/N=C/c1cc(Cl)cc([N+](=O)[O-])c1O)c1cccc(S(=O)(=O)N2CCOCC2)c1 | 16.4µM* | -18.7% | -29.4% | u | 13.8 | u
COc1ccccc1-c1nnc(SCC(=O)NCc2ccco2)n1N | 0.0% | 2.6% | 2.5% | 1.6% | 6.3 | -15.7%
COc1cc2c(cc1NC(=O)CCC(=O)O)oc1ccccc12 | 8.1% | 9.4% | 8.7% | 8.2% | 14.4 | -19.1%
CCOc1ccc(-c2cc(C(=O)NCc3ccccc3)[nH]n2)c(C)c1 | 28.2% | u | x | 1.9% | -12.5 | u
CCOC(=O)c1cc(-c2ccc(F)cc2)n(CC(=O)NC2CCCCCC2)c1C | x | 16.4µM* | x | x | x | 14.6µM*
CC1(C)CC2CC(C)(CN2C(=O)COC(=O)c2cccc([N+](=O)[O-])c2)C1 (stereo not given) | 10.6% | u | u | 16.2% | 21.3 | -27.5%
COc1ccc(C2CC(c3ccccc3)=NN2C(=O)CSc2ncn[nH]2)cc1 (stereo not given) | 0.7% | u | u | -9.9% | -70.8* | -15.3%
SMILES | HT1080-NT tox | DT40 TDP1 CPT | ELG1 repair inh | HT1080 IDH1KD tx | IL1B secr inh | TDP1 cell noCPT
O=C(c1ccccc1)N(Cc1ccc(F)cc1)Cc1nc2ccccc2c(=O)[nH]1 | 7.08µM* | u | -29.7% | 6.31µM* | 21.1 | -26.6%
O=C(Nc1cccc(-n2cccn2)c1)C1CCCN(Cc2cc3ccccc3[nH]2)C1 (stereo not given) | u | 16.4µM* | u | u | -59.7* | u
COc1ccc(N2C(=O)c3ccc(C(=O)OC(C)C)cc3C2=O)cc1 | -23.4% | 6.51µM* | 6.8% | 0.4% | 3.6 | 5.8µM*
Cc1ccc(Nc2c(-c3ccc(N4CCOCC4)cc3)nc3c(C)cccn23)cc1 | x | 16.4µM* | x | x | x | 14.6µM*
CCOc1ccc(-c2cc(C(=O)NCCCn3ccnc3)c3cc(Br)ccc3n2)cc1 | u | 11.6µM* | u | u | -99.1* | 10.3µM*
COc1ccc(OC)c(NC(=O)CN(c2ccc(OC)c(Cl)c2)S(C)(=O)=O)c1 | -25.0% | -23.3% | -5.9% | -5.1% | 1.1 | u
COC(=O)c1[nH]c2cccc(OC)c2c1NC(=O)CCN1CCN(c2ccccc2OC)CC1 | -10.0% | 10µM* | u | u | -0.9 | 12.6µM*
Cc1cc(C(=O)N/N=C/c2ccc([N+](=O)[O-])o2)c(C)o1 | u | 20.6µM* | u | -22.1% | 13.4 | 18.4µM*
Cn1c(=O)n(C)c2cc(N3CCCCC3)c(NC(=O)c3ccccc3)cc21 | u | 29.1µM* | -6.1% | 23.4% | 31.5 | u
CCc1cc(C(=O)NNC(=O)CCl)sc1C | -24.6% | 14.6µM* | -3.5% | -11.6% | -28.0 | u
COCC(C)n1c(C)cc(C(=O)COc2ccc(S(=O)(=O)N3CCOCC3)cc2Cl)c1C (stereo not given) | -10.9% | 20.6µM* | -25.7% | -6.4% | -2.9 | u
Cc1c(C(=O)Nc2ccc(F)cc2)cn2c(nc3ccccc32)c1C#N | u | -27.7% | u | 0.0% | -4.4 | -28.1%
CC(OC(=O)c1ccc2c(c1)NC(=O)CS2)C(=O)c1ccc(F)cc1 (stereo not given) | -16.2% | -9.1% | u | -6.6% | -55.5* | -19.1%
CCN(CC)c1ccc(/C=N/NC(=O)c2ccc3nc[nH]c3c2)c(O)c1 | u | 18.4µM* | u | 2.06µM* | 134.8 | u
CCOC(=O)c1ccc(CN2CCCC(C)(C(=O)NCCOC)C2)cc1 (stereo not given) | 22.3% | u | x | 0.0% | 21.7 | u
CNc1nc(N2CCCN(C)CC2)nc2cc(OC)c(OC)cc12 | -9.7% | 14.1µM* | x | -18.9% | x | 11.2µM*
CC(C)C(C)NC(=O)COc1ccc(Sc2ccc(OCC(=O)NC(C)C(C)C)cc2)cc1 (stereo not given) | -0.5% | 11.6µM* | 8.2µM* | 8.8% | 9.6 | 8.2µM*
CCCN(CCC)S(=O)(=O)c1ccc(C(=O)Nc2nnc(CSC)o2)cc1 | u | u | u | u | 86.0 | u
CCn1ncc(/C=N/NC(=O)c2cc(Cl)ccc2OC)c1C | 16.8% | 9.6% | -21.3% | 22.3% | 0.0 | 8.5%
Cc1ccc(NC(=O)CN2C(=O)NC3(CCCCC3C)C2=O)cc1S(=O)(=O)N1CCOCC1 (stereo not given) | -0.2% | u | x | -2.2% | -6.9 | 23.1µM*
